What all share (experiment): NCI-60 one-dose screen, 48 h (100 = growth as untreated, 0 = no growth, -100 = all killed)
Common to all, as to details: 10 µM unless noted

The test system of assay [1] is SK-MEL-2 melanoma.
Assay [2] relates to EKVX NSCLC.
Assay [3] relates to SN12C renal.
The test system of assay [4] is UO-31 renal.
For assay [5], the system named is TK-10 renal.
Assay [6] deals with ACHN renal.
In assay [7] the test system is CAKI-1 renal.
The subject of assay [8] is A498 renal.
For assay [9], the system named is CCRF-CEM leukemia.
Assay [10] concerns MOLT-4 leukemia.

SMILES strings stand for the structures. About 83,000 compounds went through this panel and 20% of them were active in at least one assay; those are over-represented in the sample as a whole.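 Each cell line was grown in a 96-well plate and treated with one concentration of compound for 48 hours. Values below 10 were considered active.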 A number with no mark means an inactive call. Active and inactive are the calls of the source.

The record followed here is PubChem BioAssay (NCI).

Consider `N#Cc1c(Cl)nc(SCC2CO2)nc1-c1ccccc1` (stereo not given), for which the growth in assay [1] is 70.1%; in [2], 99.6%; in assay [3], 95.9%; in assay [4], 66.1%; in assay [5] it was 111%; in [6] it was 95.5%. For the same compound, the growth in [7] is 87.9%; in assay [8], 108%; in assay [9], 110%; in assay [10], 113%.
Take `N#C/C(C(=O)c1ccccc1)=C1/C(=O)Nc2ccccc21`: the growth in assay [1] was 106%; in assay [2] it was 99.4%; in [3] it was 93.1%; in assay [4], 73.4%; in assay [5], 118%; in assay [6], 98%. Besides, the growth in assay [7] is 78.8%; in [8] it was 89%; in assay [9], 103%; in [10], 90.4%.
As to `CC1Cc2c(Cl)ncnc2N(C)c2ccccc21` (stereo not given), the growth was -28.2% (active) in assay [1]; 21.7% in [2]; 15.8% in assay [3]; 10.4% in [4]; 15.1% in assay [5]; 26% in [6]. Besides, the growth was 19.3% in assay [7], -18.4% (active) in assay [8], 34.2% in assay [9] and 8.61% (active) in [10].
As to `CCN1CCN(CC(=O)Nc2nc3ccc(NCc4ccc(Cl)cc4)cc3s2)CC1`, the growth was 86.4% in [1]; 86.3% in [2]; 68.4% in assay [3]; 59.6% in [4]; 96.8% in [5]; 83.3% in assay [6]. In addition, the growth in assay [7] was 68.3%; in assay [8], 58.4%; in assay [9], 50%; in assay [10] it was 54.4%.
`N#C/C(=C(/O)CCCO)c1nc2ccccc2c(=O)[nH]1`: the growth is 87.7% in assay [1]; 108% in [2]; 100% in [3]; 106% in assay [4]; 110% in [5]; 106% in assay [6]. Further, the growth in assay [7] is 149%; in assay [8], 124%; in [9], 97.8%; in [10] it was 105%.
With `Cc1cnc(N)nc1OCC(C)(C)CNC(=O)c1cccc(-c2ccc(S(=O)(=O)Nc3ccc4c(c3)N(C(=O)C3CC3)CCC4)cc2)c1`, the growth was 67.7% in [1]; 62.9% in assay [2]; 68.5% in assay [3]; 62% in assay [4]; 76.6% in assay [5]; 70.2% in [6]. Also, the growth in assay [7] was 52.1%; in assay [8] it was 37.3%; in [9], 61.7%; in [10], 29.1%.
Take `CC1(C)[C@@H](NOCCCN)CC[C@]2(C)[C@H]3C(=O)C=C4[C@@H]5C[C@](C)(C(=O)O)CC[C@]5(C)CC[C@@]4(C)[C@]3(C)CC[C@@H]12`: the growth was -63.8% [100 µM] (active) in [1]; -41.4% [100 µM] (active) in [2]; -82.8% [100 µM] (active) in assay [3]; -100% [100 µM] (active) in assay [4]; -84.1% [100 µM] (active) in [5]; -100% [100 µM] (active) in assay [6]. Further, the growth in assay [7] was -79.1% [100 µM] (active); in [8] it was -88.7% [100 µM] (active); in assay [9], 11.6% [100 µM]; in assay [10] it was -6.4% [100 µM] (active).
Take `O=C(Nc1cccc2cccnc12)c1cc(C(=O)c2ccc(Cl)cc2)n2ccc(-c3ccncc3)cc12`: the growth was 112% in assay [1]; 107% in assay [2]; 101% in assay [3]; 81.4% in assay [4]; 108% in assay [5]; 99.7% in assay [6]. In addition, the growth is 83.4% in assay [7], 90.5% in assay [8], 115% in assay [9] and 129% in assay [10].
In the case of `Cc1ncc(C(=O)Nc2ccc(CN3CCN(C)CC3)c(C(F)(F)F)c2)cc1C#Cc1c(N)ncc2ccc(C#N)cc12`, the growth was 39.7% in assay [1]; 57.5% in assay [2]; 32.9% in [3]; 19.3% in [4]; 37% in assay [5]; 12.3% in [6]. Besides, the growth is 16.1% in assay [7], 6.65% (active) in assay [8], 38.1% in assay [9] and 37.3% in [10].
For `C=CCc1nc2ccccc2s1`, the growth was 107% in [1]; 109% in [2]; 110% in assay [3]; 63.6% in [4]; 94.3% in assay [5]; 101% in [6]. For the same compound, the growth in [7] is 98.3%; in [8], 108%; in [9], 84.1%; in assay [10], 89.1%.
For the compound `COc1ccc2[nH]c(C(=O)N3CCN(C(=O)OCc4ccc5c(Br)cc(Br)c(O)c5n4)CC3)cc2c1`, the growth in assay [1] was -89.5% (active); in [2], -76% (active); in assay [3], -86.8% (active); in [4], -100% (active); in assay [5] it was -99.5% (active); in assay [6], -100% (active). For the same compound, the growth in assay [7] was -96% (active); in [8], -97% (active); in [9] it was -11.8% (active); in assay [10] it was -22.3% (active).
As to `CC(C)(C)c1cc(C(=O)Nc2ccc(C(=O)NCCN)cc2)cc(C(C)(C)C)c1`, the growth in assay [1] was 60.3%; in [2], 71.2%; in assay [3], 12.8%; in [4], 69.5%; in assay [5] it was 90.9%; in assay [6], 44.4%. Besides, the growth in assay [7] was 71.7%; in assay [8] it was 13.1%; in assay [9], 3.44% (active); in [10], 10.9%.
Regarding `O=C1/C(=C/c2cccc(OCc3ccccc3)c2)Oc2cc(OCCN3CCCCC3)ccc21`, the growth was 134% in assay [1]; 87.6% in assay [2]; 81.9% in [3]; 65.1% in [4]; 118% in assay [5]; 97.6% in assay [6]. For the same compound, the growth in assay [7] is 84.4%; in [8] it was 81.7%; in assay [9], 53.8%; in assay [10], 82.4%.
For `Cc1ccc(S(=O)(=O)Nc2ccccc2)cc1N`, the growth is 87.4% in assay [1]; 116% in assay [2]; 91.3% in assay [3]; 81.2% in [4]; 121% in assay [5]; 101% in assay [6]. Moreover, the growth in assay [7] was 89.5%; in [8], 76.9%; in assay [9] it was 110%; in assay [10] it was 96.6%.
Take `COC(=O)c1cc2c(=O)[nH]cc3c2c(n1)CCC3`: the growth in [1] was 95.2%; in [2], 101%; in assay [3], 97.2%; in assay [4] it was 75.4%; in assay [5], 106%; in assay [6], 105%. The growth in assay [7] is 97.4%; in assay [8], 104%; in assay [9], 103%; in assay [10] it was 100%.
Turning to `Nc1nc(SCc2cccc([N+](=O)[O-])c2)c2[nH]cnc2n1`, the growth in [1] is 96%; in assay [2], 90.9%; in [3] it was 94.9%; in [4] it was 64.7%; in [5], 90.4%; in assay [6], 99.6%. The growth is 84% in assay [7], 82.1% in assay [8], 95% in assay [9] and 91.4% in assay [10].
`O=S(=O)(NCc1ccccc1)c1ncnc2nc[nH]c12`: the growth is 118% in assay [1]; 111% in assay [2]; 108% in [3]; 93.8% in assay [4]; 115% in assay [5]; 105% in assay [6]. Besides, the growth in [7] is 104%; in assay [8] it was 124%; in [9], 83.1%; in [10], 93.3%.
For the compound `CCOC(=O)C(C(C)=O)c1nc2sc3cc(Cl)c(Cl)cc3n2c(=O)c1C#N` (stereo not given), the growth in [1] was 108%; in [2], 86%; in [3] it was 98.8%; in assay [4], 58.4%; in [5], 145%; in assay [6], 101%. Also, the growth in assay [7] is 96.2%; in [8] it was 142%; in assay [9] it was 96.7%; in assay [10], 89.6%.
Turning to `CC1=CC[C@@H]2C(C)(C)[C@@H](O)CC[C@@]2(C)[C@@H]1COc1ccc2ccc(=O)oc2c1`, the growth was 68.1% in [1]; 72.4% in assay [2]; 32.5% in assay [3]; 2.21% (active) in [4]; 82.3% in assay [5]; 48.6% in assay [6]. In addition, the growth in assay [7] was 36.5%; in [8], 83.2%; in assay [9], 41.7%; in [10], 37.3%.
On to `COc1cc2c(c(Br)c1N)-c1cc(Br)c(N)cc1C2=O`, for which the growth in [1] is 108%; in [2] it was 34.8%; in [3], 39.9%; in [4] it was 51.7%; in [5], 27.2%; in assay [6] it was 57.6%. Also, the growth in assay [7] is 74.3%; in assay [8] it was 61.7%; in assay [9], 86%; in assay [10] it was 97.2%.
Consider `COc1cc2c(c(OC)c1OC)-c1ccc(NNC(N)=S)c(=O)cc1[C@@H](NC(C)=O)CC2`, for which the growth in assay [1] was -8.39% (active); in assay [2], 51.2%; in assay [3], 35.9%; in assay [4] it was 50.8%; in [5] it was 58.7%; in assay [6] it was 46.3%. Also, the growth in assay [7] was 37.5%; in [8] it was 46.6%; in assay [9], 20.8%; in assay [10], 23.1%.
For the compound `Cc1c(Cn2cc(COc3ccc(Br)cc3)nn2)c(C)c(Cn2cc(COc3ccc(Br)cc3)nn2)c(C)c1Cn1cc(COc2ccc(Br)cc2)nn1`, the growth was 87.9% in [1]; 99.5% in assay [2]; 92.6% in assay [3]; 85.5% in assay [4]; 67.4% in assay [5]; 66.7% in assay [6]. In addition, the growth in [7] was 75.1%; in [8], 80.6%; in assay [9], 83%; in [10], 103%.
For `Clc1ccc(N2CCN(CCCN3CCN(c4cccc(Cl)c4)CC3)CC2)cc1`, the growth in assay [1] is 96.7%; in assay [2], 41.9%; in [3], 64.2%; in assay [4], 36.6%; in assay [5] it was 41.4%; in assay [6] it was 71.6%. Besides, the growth in assay [7] was 42.7%; in assay [8] it was 60.4%; in assay [9], 58.9%; in assay [10], 43.7%.
Consider `Cn1cc(-c2noc(-c3cn(C)c4ncc(Br)cc34)n2)c2cc(Cl)ccc21`, for which the growth in [1] was 82.4%; in [2], 62.7%; in assay [3] it was 50.5%; in [4], 71.8%; in assay [5], 64.7%; in [6] it was 31.8%. For the same compound, the growth was 50.8% in assay [7], 84.8% in [8], 68.6% in assay [9] and 67.7% in assay [10].
